Assay results taken from PubChem BioAssay (EPA / NIEHS).
Calls of active or inactive are those of the source. The calls were made as follows: active = hit-call score of the fitted dose curve at least 0.9, where 1 is the maximum; inactive = score below 0.9.

Legend:
Settings in all cases: mRNA level, 48 h; actives raise or lower the signal
[1] = read-out: ABC Transporter (ABCB11), ABCB11 (gene 8647); experiment: LTEA_HepaRG_ABCB11: Life Technologies and Expression Analysis (LTEA) Assay for ABC Transporter (ABCB11) using HepaRG (AID 2283463)
Procedure, shortened: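 Using HepaRG cultures held in 0.5% DMSO, chemicals were tested at half-log dilutions from 100 uM for 48 h. Induction or suppression of ABCB11 mRNA, normalized to ACTB, GAPDH and POLR2A, was fitted bidirectionally against vehicle.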

[2] = read-out: ABC Transporter (ABCC2), ABCC2 (gene 1244); experiment: LTEA_HepaRG_ABCC2: Life Technologies and Expression Analysis (LTEA) Assay for ABC Transporter (ABCC2) using HepaRG (AID 2283464)
Procedure, shortened: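 HepaRG, 48 h post-plating; serum-free induction medium; cpd 8-pt, 100 uM top, half-log, 0.5% DMSO, duplicate, 48 h. Readout: ABCC2 mRNA by qRT-PCR, norm. ACTB/GAPDH/POLR2A. Bidirectional fit vs DMSO baseline.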

[3] = read-out: Broad substrate specificity ATP-binding cassette transporter ABCG2 (Homo sapiens) (UniProt Q9UNQ0); experiment: LTEA_HepaRG_ABCG2: Life Technologies and Expression Analysis (LTEA) Assay for ABC Transporter (ABCG2) using HepaRG (AID 2283465)
Procedure, shortened: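 Gene expression of ABCG2 in HepaRG liver cells is quantified by qRT-PCR following 48 h exposure across an eight-point series topping at 100 uM. Values come from bidirectional fitting relative to DMSO vehicle.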

[4] = read-out: ATP-citrate lyase (ACLY), ACLY (gene 47); experiment: LTEA_HepaRG_ACLY: Life Technologies and Expression Analysis (LTEA) Assay for ATP-citrate lyase (ACLY) using HepaRG (AID 2283466)
Procedure, shortened: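 ACLY expression changes in human HepaRG liver cells are quantified by qRT-PCR after 48 h exposure to test chemicals (maximum 100 uM, half-log steps). Values are fitted in both directions relative to 0.5% DMSO vehicle.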

[5] = read-out: Peroxisomal acyl-coenzyme A oxidase 1 (ACOX1) gene, ACOX1 (gene 51); experiment: LTEA_HepaRG_ACOX1: Life Technologies and Expression Analysis (LTEA) Assay for Peroxisomal acyl-coenzyme A oxidase 1 (ACOX1) gene using HepaRG (AID 2283467)
Procedure, shortened: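 Human HepaRG hepatic cultures, 48 h treatment with test chemicals up to 100 uM. ACOX1 expression read by qRT-PCR relative to 0.5% DMSO vehicle.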

[6] = read-out: Alkaline Phosphatase, Placental (ALPP) gene, ALPP (gene 250); experiment: LTEA_HepaRG_ALPP: Life Technologies and Expression Analysis (LTEA) Assay for Alkaline Phosphatase, Placental (ALPP) gene using HepaRG (AID 2283468)
Procedure, shortened: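 HepaRG, 48 h plating then 48 h dosing, serum-free induction medium, 0.5% DMSO. 8 conc, half-log, max 100 uM, duplicates. Endpoint: ALPP transcript by qRT-PCR, housekeeping-normalized; gain or loss fitted vs DMSO.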

[7] = read-out: Bcl-2 (BAD) gene, BAD (gene 572); experiment: LTEA_HepaRG_BAD: Life Technologies and Expression Analysis (LTEA) Assay for Bcl-2 (BAD) gene using HepaRG (AID 2283469)
Procedure, shortened: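 Activity values reflect up- or down-regulation of BAD mRNA in human HepaRG hepatic cells treated 48 h in serum-free medium, with eight-point half-log dosing capped at 100 uM and 0.5% DMSO vehicle.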

[8] = read-out: Bcl-2 (BAX) gene, BAX (gene 581); experiment: LTEA_HepaRG_BAX: Life Technologies and Expression Analysis (LTEA) Assay for Bcl-2 (BAX) gene using HepaRG (AID 2283470)
Procedure, shortened: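 qRT-PCR read-out of BAX mRNA, normalized to three housekeeping genes, after 48 h chemical exposure of human HepaRG cells in serum-free induction medium; eight-point half-log series, top 100 uM, 0.5% DMSO vehicle; bidirectional fit versus DMSO.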

[9] = read-out: adenosine kinase (ADK) gene, ADK (gene 132); experiment: LTEA_HepaRG_ADK: Life Technologies and Expression Analysis (LTEA) Assay for adenosine kinase (ADK) gene using HepaRG (AID 2283471)
Procedure, shortened: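 Following 48 h exposure of HepaRG cells in 0.5% DMSO (top concentration 100 uM, duplicate wells), ADK mRNA induction or suppression was measured by qRT-PCR, normalised to ACTB/GAPDH/POLR2A, and fitted bidirectionally relative to vehicle.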

[10] = read-out: Alpha-fetoprotein (AFP) gene, AFP (gene 174); experiment: LTEA_HepaRG_AFP: Life Technologies and Expression Analysis (LTEA) Assay for Alpha-fetoprotein (AFP) gene using HepaRG (AID 2283472)
Procedure, shortened: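 qRT-PCR (Fluidigm TaqMan) readout of AFP transcript, normalized to three housekeeping genes, fitted bidirectionally against 0.5% DMSO baseline. HepaRG cells received chemicals for 48 h in serum-free induction medium, top concentration 100 uM, half-log steps.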

BCL2L11 (gene 10018) = experiment: LTEA_HepaRG_BCL2L11: Life Technologies and Expression Analysis (LTEA) Assay for Bcl-2 (BCL2L11) gene using HepaRG (AID 2283473)
Procedure, shortened: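 Read-out is BCL2L11 transcript level by qRT-PCR, normalized to three housekeeping genes and fitted bidirectionally against 0.5% DMSO vehicle. HepaRG cells received chemicals for 48 h in serum-free induction medium, 100 uM down in half-log dilutions.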

[11] = read-out: Apolipoprotein A-V (APOA5) gene, APOA5 (gene 116519); experiment: LTEA_HepaRG_APOA5: Life Technologies and Expression Analysis (LTEA) Assay for Apolipoprotein A-V (APOA5) gene using HepaRG (AID 2283474)
Procedure, shortened: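 Readout is APOA5 transcript level by qRT-PCR on Fluidigm dynamic arrays, normalized to three housekeeping genes. HepaRG cultures received chemicals for 48 h at up to 100 uM (half-log steps, 0.5% DMSO), with gain or loss scored relative to DMSO.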

[12] = read-out: Bcl-2 (BID) gene, BID (gene 637); experiment: LTEA_HepaRG_BID: Life Technologies and Expression Analysis (LTEA) Assay for Bcl-2 (BID) gene using HepaRG (AID 2283476)
Procedure, shortened: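 HepaRG, 48 h exposure, 8-pt half-log series, top 100 uM, 0.5% DMSO vehicle, duplicates. Readout: BID mRNA by TaqMan qRT-PCR; housekeeping-normalized; bidirectional curve fit vs DMSO baseline.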

Caspase-3 (Homo sapiens) = Caspase-3 (Homo sapiens) (UniProt P42574); experiment: LTEA_HepaRG_CASP3: Life Technologies and Expression Analysis (LTEA) Assay for cysteine-aspartic acid protease (CASP3) using HepaRG (AID 2283477)
Caspase-3 (Homo sapiens), sequence (P42574 whole entry, looked up): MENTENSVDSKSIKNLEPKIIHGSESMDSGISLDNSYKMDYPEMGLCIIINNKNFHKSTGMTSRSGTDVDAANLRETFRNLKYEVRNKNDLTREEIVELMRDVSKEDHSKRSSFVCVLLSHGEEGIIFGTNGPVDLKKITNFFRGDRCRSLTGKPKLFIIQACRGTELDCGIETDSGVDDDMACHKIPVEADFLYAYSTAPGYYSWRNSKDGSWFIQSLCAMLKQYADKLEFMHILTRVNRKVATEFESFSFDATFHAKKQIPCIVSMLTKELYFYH
Procedure, shortened: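 Read-out is CASP3 mRNA level by TaqMan qRT-PCR in human HepaRG cells after 48 h chemical exposure. Eight half-log concentrations topping at 100 uM were tested in 0.5% DMSO; gain or loss was fitted relative to DMSO.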

[13] = read-out: Cytochrome P450 (CYP24A1), CYP24A1 (gene 1591); experiment: LTEA_HepaRG_CYP24A1: Life Technologies and Expression Analysis (LTEA) Assay for Cytochrome P450 (CYP24A1) using HepaRG (AID 2283478)
Procedure, shortened: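 HepaRG, 48 h chemical exposure, 8-pt half-log CRC from 100 uM, 0.5% DMSO vehicle, duplicates. Endpoint: CYP24A1 mRNA by Fluidigm TaqMan qRT-PCR, normalized ACTB/GAPDH/POLR2A; gain/loss fit vs DMSO.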

[14] = read-out: Cytochrome P450 (CYP1A2), CYP1A2 (gene 1544); experiment: LTEA_HepaRG_CYP1A2: Life Technologies and Expression Analysis (LTEA) Assay for Cytochrome P450 (CYP1A2) using HepaRG (AID 2283479)
Procedure, shortened: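 CYP1A2 transcript induction or loss, quantified by Fluidigm qRT-PCR against three housekeeping genes, was fitted bidirectionally against 0.5% DMSO controls. Human HepaRG cells received eight half-log concentrations from 100 uM over 48 h.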

[15] = read-out: cysteine-aspartic acid protease (CASP8), CASP8 (gene 841); experiment: LTEA_HepaRG_CASP8: Life Technologies and Expression Analysis (LTEA) Assay for cysteine-aspartic acid protease (CASP8) using HepaRG (AID 2283480)
Procedure, shortened: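 Concentration-response in duplicate up to 100 uM (half-log steps, 0.5% DMSO) on differentiated HepaRG cultures for 48 h. Expression change of CASP8 mRNA is determined by TaqMan qRT-PCR with housekeeping-gene normalization.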

[16] = read-out: Cytochrome P450 (CYP2B6), CYP2B6 (gene 1555); experiment: LTEA_HepaRG_CYP2B6: Life Technologies and Expression Analysis (LTEA) Assay for Cytochrome P450 (CYP2B6) using HepaRG (AID 2283481)
Procedure, shortened: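 HepaRG cells plated 48 h, switched to serum-free induction medium, then dosed 48 h (8 points, half-log from 100 uM, 0.5% DMSO). RNA isolated; CYP2B6 expression measured by qRT-PCR; gain or loss fitted relative to DMSO.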

[17] = read-out: Cytochrome P450 2C19 (Homo sapiens) (UniProt P33261); experiment: LTEA_HepaRG_CYP2C19: Life Technologies and Expression Analysis (LTEA) Assay for CYP2C19 using HepaRG (AID 2283482)
Procedure, shortened: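 Transcript levels of CYP2C19 were quantified by qRT-PCR after HepaRG cells were treated for 48 hours with test chemicals up to 100 uM (eight half-log concentrations, 0.5% DMSO vehicle). Gain or loss of signal was fitted relative to DMSO.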

Measured: AC50

Broad substrate specificity ATP-binding cassette transporter ABCG2 (Homo sapiens), sequence (Q9UNQ0 whole entry, looked up): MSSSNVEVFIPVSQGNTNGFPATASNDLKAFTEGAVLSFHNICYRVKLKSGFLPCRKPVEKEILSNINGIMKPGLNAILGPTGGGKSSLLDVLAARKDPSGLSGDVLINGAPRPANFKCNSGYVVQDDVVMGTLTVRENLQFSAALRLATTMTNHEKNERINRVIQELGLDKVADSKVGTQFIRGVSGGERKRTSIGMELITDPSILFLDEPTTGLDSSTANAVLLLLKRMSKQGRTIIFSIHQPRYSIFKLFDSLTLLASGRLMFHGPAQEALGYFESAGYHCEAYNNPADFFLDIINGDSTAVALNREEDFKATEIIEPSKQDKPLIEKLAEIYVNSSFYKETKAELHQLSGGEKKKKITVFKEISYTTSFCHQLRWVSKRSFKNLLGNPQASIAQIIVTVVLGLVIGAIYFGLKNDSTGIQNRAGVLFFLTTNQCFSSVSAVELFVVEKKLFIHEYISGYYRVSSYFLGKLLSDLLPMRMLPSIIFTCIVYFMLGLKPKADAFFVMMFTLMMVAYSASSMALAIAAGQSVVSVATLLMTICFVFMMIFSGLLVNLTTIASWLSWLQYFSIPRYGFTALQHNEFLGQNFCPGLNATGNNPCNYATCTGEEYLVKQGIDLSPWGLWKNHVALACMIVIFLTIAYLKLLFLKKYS
Cytochrome P450 2C19 (Homo sapiens), sequence (P33261 whole entry, looked up): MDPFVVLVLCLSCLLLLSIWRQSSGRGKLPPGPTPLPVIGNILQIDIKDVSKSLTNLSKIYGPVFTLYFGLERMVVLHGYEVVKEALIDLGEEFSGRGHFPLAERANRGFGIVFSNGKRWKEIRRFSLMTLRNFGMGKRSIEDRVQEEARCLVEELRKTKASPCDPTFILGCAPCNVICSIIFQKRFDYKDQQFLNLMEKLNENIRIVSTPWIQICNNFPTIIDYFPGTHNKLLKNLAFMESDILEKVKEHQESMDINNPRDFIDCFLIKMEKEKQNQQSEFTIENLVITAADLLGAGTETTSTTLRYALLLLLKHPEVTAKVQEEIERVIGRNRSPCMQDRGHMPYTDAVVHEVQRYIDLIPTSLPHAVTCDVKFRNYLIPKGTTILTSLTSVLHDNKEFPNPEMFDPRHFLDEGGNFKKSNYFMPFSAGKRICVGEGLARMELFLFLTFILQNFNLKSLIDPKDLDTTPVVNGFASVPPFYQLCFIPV

CCOP(=O)(NC(C)C)Oc1ccc(SC)c(C)c1 (centres undefined)
active: [1] 5.28 µM | [10] 16.5 µM | [16] 22.5 µM | [17] 50 µM
inactive: all other assays above

CNC(=O)Oc1cccc2c1OC(C)(C)O2
inactive: all assays above

CCc1cccc(CC)c1N(COC)C(=O)CCl
active: [16] 50 µM
not listed: [17]
inactive: all other assays above

CNc1cnn(-c2cccc(C(F)(F)F)c2)c(=O)c1Cl
active: [1] 20.1 µM | [3] 17.4 µM | [10] 22 µM | [14] 6.1 µM | [16] 6.51 µM
not listed: [17]
inactive: all other assays above
